High-throughput results deposited in PubChem by DiRusso Lab, Biochemistry Department, University of Nebraska.
Algae TAG accum: algal TAG accumulation induction | Chlamydomonas reinhardtii TAG, Nile Red fluorescence, 72 h | 0.84% of 44,000 active | AID 1159537 | calls only at 10 µM (by protocol); call rule not given here;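 note: hits raise Nile Red signal meaning more stored TAG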
Calls only; n = inactive; + = active, no number. The full list was thinned out, with hits kept by preference.

SMILES | Algae TAG accum
OCCN1CCN(C2CCN(CC3CC4C=CC3C4)CC2)CC1 (stereo unspecified) | n
COc1ccc(N2CCN(C(=O)C3COc4ccccc4O3)CC2)cc1 (stereo unspecified) | n
O=C(CSc1nnnn1-c1ccccc1)Nc1ccc(C(=O)O)cc1 | n
CCN1CCN(C2CCCC(C)C2)CC1 (stereo unspecified) | n
CCN1CCN(C2CCC(c3ccccc3)CC2)CC1 (stereo unspecified) | +
Cc1cc(OCc2nc(-c3cccnc3)no2)cc(C)c1Br | n
OC1(C#CCN2CCOCC2)CCCCC1 | n
O=C(NCc1ccccn1)c1cc(-c2ccc3c(c2)OCO3)nc2ccccc12 | n
CCN(CC)S(=O)(=O)C1CCS(=O)(=O)C1 (stereo unspecified) | n
CN(CC(=O)NCC1CCCO1)S(=O)(=O)c1ccc(Br)cc1 (stereo unspecified) | n
COc1cc(C)c(S(=O)(=O)NCCN2CCOCC2)cc1C | n
Cc1cc2nc3c(nc2cc1C)-c1ccccc1C3=O | n
Cc1c(NC(=O)CC2(CC(=O)O)CCCCC2)c(=O)n(-c2ccccc2)n1C | n
Brc1ccc(OCCCn2ccnc2)cc1 | n
CN1CCN(CCCOc2ccc(Cl)c(Cl)c2)CC1 | n
O=S(=O)(NCCSCc1ccc(Cl)c(Cl)c1)c1ccc2c(c1)OCCO2 | n
Cc1cccc(NC(=O)COc2ccc(Br)cc2)c1C | n
CCCCOc1ccc(CN2CCN(c3ccc([N+](=O)[O-])cc3)CC2)cc1 | +
Cc1ccc(C)c(N2CCN(Cc3ccc(C)s3)CC2)c1 | n
O=C(c1ccc(CN2CCOCC2)cc1)N1CCN(c2ccc(F)cc2)CC1 | n
CN1CCC(N(C)Cc2cc(F)ccc2F)CC1 | n
O=C(NCCCN1CCOCC1)C1c2ccccc2Oc2ccccc21 | n
Nn1c(SCC(=O)NC23CC4CC(CC(C4)C2)C3)nnc1-c1ccc(Cl)cc1Cl | +
COc1cc(C(=O)Nc2ccc(S(=O)(=O)NC(C)=O)cc2)cc(OC)c1OC | n
Cc1ccc(-c2csc(/C(C#N)=C/Nc3ccc([N+](=O)[O-])cc3)n2)cc1 | n
SMILES | Algae TAG accum
CNC(=O)CN(c1ccccc1C)S(=O)(=O)c1ccc(C)cc1 | n
NC(=O)c1ccc(NC(=O)Nc2ccc(Cl)cc2)cc1 | n
COc1cccc(N2CCN(Cc3ccco3)CC2)c1 | n
NC(=O)c1cc(-c2ccccc2)sc1NC(=O)c1ccc(OC(F)F)cc1 | +
Brc1cccc(OCCN2CCOCC2)c1 | n
CCn1c(SCC(=O)Nc2ccc(C)cc2)nnc1-c1cccs1 | n
Clc1ccc(OCCCN2CCOCC2)c(Br)c1 | +
CNCC(=O)NC12CC3CC(CC(C3)C1)C2 | n
Cn1ccnc1Sc1nc2c(c(=O)n(C)c(=O)n2C)n1Cc1c(Cl)cccc1Cl | n
COc1cccc(NC2=C(N(C)C)C(=O)c3ccccc3C2=O)c1 | +
CC(=O)c1ccc(OCCSc2nc3ncnc(N)c3[nH]2)cc1 | n
C1=CC2CC1CC2CN1CCN(Cc2ccncc2)CC1 (stereo unspecified) | n
Cc1ccc(OCCCN2CCCC2)c([N+](=O)[O-])c1 | n
CCCc1c(C)[nH]c2nc3ccccc3n2c1=O | n
COc1ccc([N+](=O)[O-])cc1NC(=O)COc1ccc(Br)cc1C | n
Cc1nnc(SCC(=O)NCc2cc(C(=O)c3ccccc3)ccc2O)s1 | n
OC(COCCC12CC3CC(CC(C3)C1)C2)CN1CCOCC1 (stereo unspecified) | n
Cc1ccc(-c2noc(-c3cccc([N+](=O)[O-])c3)n2)cc1 | n
CCOC(=O)N1CCN(CC(O)COCCC23CC4CC(CC(C4)C2)C3)CC1 (stereo unspecified) | n
Cc1c(NC(=O)c2c(O)c3ccccc3n(C)c2=O)c(=O)n(-c2ccccc2)n1C | n
CCN1CCN(CC2CCCCC2)CC1 | n
Cc1ccc2[nH]c3c(c2c1)CCCC3NCCCOc1ccccc1 (stereo unspecified) | n
CC(C)N(CCC#N)S(=O)(=O)c1ccc(-c2ccc([N+](=O)[O-])cc2)cc1 | n
Cc1ccc(OCCCn2ccnc2)c(Br)c1 | +
COc1cc(C)c(C)cc1S(=O)(=O)NCCN1CCOCC1 | n
SMILES | Algae TAG accum
CC(NC(=O)c1ccccc1[N+](=O)[O-])C1CC2CCC1C2 (stereo unspecified) | n
CCC(C)c1ccc(NC(=O)c2ccccc2Br)cc1 (stereo unspecified) | n
O=C(c1ccc(F)cc1)N1CCCCCC1 | n
Cc1ccc(OCCCCn2ccnc2)c(Br)c1 | n
COc1ccc(C(=O)Nc2ccc(S(=O)(=O)Nc3ncccn3)cc2)cc1[N+](=O)[O-] | n
COc1cccc(N2C(=O)CC(N3CCN(c4ccccc4)CC3)C2=O)c1 (stereo unspecified) | n
CC(C)(C)c1cc(CCCO)cc(C(C)(C)C)c1O | n
Clc1ccccc1-c1nnc(SCc2ccccc2)o1 | n
COc1cc(Cl)c(S(=O)(=O)N2CCOCC2)cc1Cl | n
COc1cccc(N2CCN(CC3CC4C=CC3C4)CC2)c1 (stereo unspecified) | +
Cc1ccsc1/C=C(\C#N)c1nc(-c2ccc([N+](=O)[O-])cc2)cs1 | +
CCOc1ccc(N(C(C)C(N)=O)S(C)(=O)=O)cc1 (stereo unspecified) | n
O=C(Nc1cccc([N+](=O)[O-])c1)c1ccc2c(c1)OCCO2 | n
O=C(c1ccccc1)c1ccc(OCCCCn2ccnc2)cc1 | +
O=S(=O)(Nc1cccc(F)c1)c1ccc2c(c1)OCCO2 | n
Clc1ccc(OCCCCN2CCCC2)c(Br)c1 | +
Cc1ccc(C(C)C)cc1OCCOCCN1CCOCC1 | +
Cc1ccc(NC(=O)CCC(=O)O)c(C)c1 | n
Cc1cc([N+](=O)[O-])cc2c1NC(=O)C2=O | n
CC1CN(CC(O)COc2ccc(C(C)(C)C)cc2)CC(C)O1 (stereo unspecified) | +
Cc1ccc(S(=O)(=O)NCCCN2CCOCC2)cc1 | n
OCc1ccc(-c2ccc(Br)cc2)o1 | n
CC(=O)c1ccc2[nH]c3ccccc3c2c1 | n
O=S(=O)(NCCc1cccc(Cl)c1)c1ccccc1 | n
Cc1ccccc1OCCCN1CCOCC1 | n
SMILES | Algae TAG accum
Cc1ccc(NC(=O)CC(C)C)c(NC(=O)CC(C)C)c1 | +
CCN1C(=O)CC(N2CCN(c3ccc(Cl)cc3)CC2)C1=O (stereo unspecified) | n
COc1ccc(OC)c(NC(=O)c2ccco2)c1 | n
Cc1cccc(NC(=O)c2ccc(C(C)C)cc2)c1C | n
COc1cc(OC)cc(N2C(=O)CC(Sc3ncn[nH]3)C2=O)c1 (stereo unspecified) | n
CCc1nc2oc(C(=O)c3ccccc3)c(N)c2c2c1COC(C)(C)C2 | n
N#CC1=C(N)OC2=C(C(=O)CCC2)C1c1cccc([N+](=O)[O-])c1 (stereo unspecified) | n
O=C(O)CSC12CC3CC(C1)CC(C(=O)O)(C3)C2 | n
COc1cc(C(=O)Nc2ccc(S(=O)(=O)Nc3ncccn3)cc2)cc(OC)c1OC | +
Cc1ccc(C(=O)NCc2ccc(Cl)cc2)c(Cl)c1 | n
COc1cccc(C2C(=C(O)c3ccc(Cl)cc3)C(=O)C(=O)N2CCCN(C)C)c1OC (stereo unspecified) | n
CCOc1ccccc1C(=O)Nc1ccc(C)cc1Br | n
COc1ccc(S(=O)(=O)Nc2ccc(C(C)=O)cc2)cc1[N+](=O)[O-] | n
COc1ccc(CN2CCOCC2)c(O)c1 | n
O=C(Nc1nn(Cc2ccc(Cl)cc2)cc1Br)c1ccc(F)cc1 | n
COc1ccc(N2CCN(Cc3cc(OC)cc(OC)c3)CC2)cc1 | n
Cc1ccc(Cn2cnc3c(cnn3-c3ccccc3)c2=O)c(C)c1 | +
CC(SCc1ccccc1)C(=O)NCc1cccnc1 (stereo unspecified) | n
O=C(C1COc2ccccc2O1)N1CCN(Cc2ccccc2)CC1 (stereo unspecified) | +
O=C(c1ccccc1)N1CCN(Cc2ccncc2)CC1 | n
